Assay results as given in PubChem BioAssay.
Where “and” joins values, the source holds several entries; their conditions need not be identical. Equal values may be shown once. Calls of active or inactive are those of the source. Unless noted, how the calls were made is not given here.

Legend:
[1] = compounds altering viability of human ES cells (AID 493140); settings: human embryonic stem cell survival screen; stronger effect = higher value;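 further: cells exposed to compounds for four days before counting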
[2] = viability loss with induced miR-34 in A549 – imaging, A549 dox-inducible miR-34, nuclei and caspase counts, primary screen (AID 1347080;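 active means compounds whose cell count with miR-34 switched on is under 0.7 times the count with it off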); settings: A549 miR-34 inducible, Hoechst nuclei count, 48 h
[3] = chitosan synthesis blockers in C. neoformans – flow cytometry, Cibacron Brilliant Red staining (AID 1347148); settings: Cryptococcus neoformans chitosan, stronger effect = lower value; at 10 µM unless noted;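 further: compound exposure lasted three days at 37 degrees C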
[4] = tested on: Hepatitis C virus NS3 helicase; assay: blockers of NS3h binding to ssDNA – biochemical, fluorescence polarization, LOPAC1280 library, primary screen (AID 687035; in the data active means inhibition above about 37%); settings: Purified HCV NS3 helicase, Cy5-dT15 ssDNA binding fluorescence polarization; stronger effect = higher value; concentration not given here
[5] = compounds altering Cy5-DNA-NS3h complex signal – biochemical, LOPAC1280, artefact control for HCV NS3 helicase inhibitor project (AID 687037); settings: Cy5-DNA-NS3h complex fluorescence interference counterscreen
[6] = blockers of cellular phospholipid synthesis – cell-based, LOPAC library, screen 4, primary screen (AID 1347384); settings: animal cells, phospholipid biosynthesis inhibition screen; at 10 µM
[7] = galactose survival enhancers in mitochondrial complex I cybrids – cell-based, galactose medium, ATP luminescence, primary screen (AID 1645843;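 active means z-score of at least 1.8 in each of two replicates, scored against plate mean and spread of sample wells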;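 further: positive z means more ATP and so rescue of galactose-driven cybrid death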); settings: complex I mutant cybrid cells, 72 h, stronger effect = higher value
[8] = compounds altering circadian rhythm period length – cell-based, LOPAC library, luminescence reporter (AID 2774); settings: circadian reporter cells, at 7 µM, actives lie on both sides;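 further: values are relative to mean of DMSO wells on each plate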
[9] = MELAS cybrid and Rieske KO viability enhancers – cell-based, MELAS cybrids, Rieske KO mouse fibroblasts, CellTiter-Glo, primary screen (AID 1508586;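 active means mean z-score across replicates of 1.96 or higher in either the MELAS or the Rieske mutant cell line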;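 further: z relative to plate mean and SD of compound and empty wells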); settings: low glucose
[10] = measured here: relative caspase fold change +Dox/-Dox
[11] = measured here: total cells with miR-34 induction, stronger effect = lower value
[12] = measured here: total cells without miR-34 induction

Row | SMILES | survival [1] | fold change ([2]; stronger effect = lower value) | fold change [2, 10] | cell count [2, 11] | cell count [2, 12] | fold fluorescence [3] | inhibition [4] | fluorescence ratio (interference) [5] | outcome [6] | z-score [7] | period change [8] | fold change ([2]; stronger effect = lower value, cell number ratio, induced over uninduced) | z-score ([9]; MELAS cybrid survival, CellTiter-Glo 48 h, stronger effect = higher value) | z-score ([9]; Rieske KO mouse fibroblast survival, CellTiter-Glo 72 h)
1 | CCCCCCCCCCCCCCCCOC[C@@H](COP(=O)([O-])OCC[N+](C)(C)C)OC(C)=O | 78.6 (inactive) | 0.883 (inactive) | 0.996 | 4960 | 5620 | 4.51 (inactive) and 4.92 (inactive) |  |  |  |  |  |  |  | 
2 | CCCCC/C=C\C[C@@H](/C=C/C=C\C/C=C\CCCC(=O)O)OO | 111 (inactive) | 0.888 (inactive) | 1.25 | 5520 | 6220 | 6.04 [at 1 µM] (inactive) |  |  |  |  |  |  |  | 
3 | N#CC(C#N)=Cc1ccc(O)cc1 | 59.8 (inactive) | 1.08 (inactive) | 1.22 | 5450 | 5070 | 5.71 [at 293.8 µM] (inactive) |  |  |  |  |  |  |  | 
4 | C[C@H](N)Cc1cccc(C(F)(F)F)c1 |  | 0.951 (inactive) | 1.01 | 10400 | 11000 |  | -3% (inactive) | 1 (inactive) | inactive | 0.04 (inactive) |  |  |  | 
5 | C=CCN1C[C@@H](C)N([C@H](c2ccc(C(=O)N(CC)CC)cc2)c2cccc(OC)c2)C[C@@H]1C |  | 1.1 (inactive) | 1.18 | 8780 | 7950 |  | -3% (inactive) | 1 (inactive) | inactive | -0.39 (inactive) | 0 h (inactive) |  |  | 
6 | CCCCC/C=C\C/C=C\C/C=C\CCCCCCC(=O)NCCO | 87.2 (inactive) | 0.972 (inactive) and 1.13 (inactive) | 1.55 and 0.675 | 5830 and 6550 | 5990 and 5800 | 5.22 (inactive) |  |  |  |  |  |  |  | 
7 | CCCCCCCCCCCCCC(=O)O[C@@H]1[C@@H](C)[C@@]2(O)[C@@H](C=C(CO)C[C@@]3(O)C(=O)C(C)=C[C@@H]23)C2C(C)(C)[C@@]21OC(C)=O (some centres not stated) |  |  | 1.62 | 418 | 618 |  | -2% (inactive) | 1 (inactive) | inactive | -1.38 (inactive) | -1.74 h (active) | 0.676 (active) |  | 
8 | CC(N)c1cccc(Cl)c1Cl (configuration not stated) |  | 1.05 (inactive) | 0.961 | 10200 | 9670 |  | -2% (inactive) | 1 (inactive) | inactive | 0.12 (inactive) | 0.03 h (inactive) |  |  | 
9 | CCCCC/C=C\C/C=C\C/C=C\C/C=C\CCCC(=O)NCc1ccc(O)c(OC)c1 |  | 0.841 (inactive) and 1 (inactive) | 1.08 and 0.996 | 2750 and 5480 | 3270 and 5460 | 5.97 [at 113.7 µM] (inactive) |  |  |  |  |  |  |  | 
10 | NC1CC1c1ccccc1 (configuration not stated) |  | 0.977 (inactive) and 0.888 (inactive) | 1.3 and 1.48 | 10200 and 8220 | 10400 and 9270 |  | -1% (inactive) | 1 (inactive) | inactive | 0.355 (inactive) | 0.03 h (inactive) |  | -0.158 (inactive) | -0.299
11 | CCCCC/C=C\C/C=C\C/C=C\C/C=C\CCCC(N)=O | 110 (inactive) | 1.05 (inactive) and 1.02 (inactive) | 1.34 and 1.46 | 6020 and 5980 | 5750 and 5890 | 4.13 (inactive) |  |  |  |  |  |  |  | 
12 | C=CCN1CC[C@]23CCCCC2[C@H]1Cc1ccc(O)cc13 (some centres not stated) |  | 1.09 (inactive) | 0.636 | 10900 | 10000 |  | -4% (inactive) | 1 (inactive) | inactive | -0.095 (inactive) | 0.175 h (inactive) |  |  | 
13 | Oc1ccc2c3c1O[C@H]1c4[nH]c5ccccc5c4C[C@@]4(O)C(C2)N(CC2CC2)CCC314 (some centres not stated) |  | 1.01 (inactive) | 1.69 | 8190 | 8080 |  | -4% (inactive) | 1 (inactive) | inactive | -0.835 (inactive) | 0.005 h (inactive) |  |  | 
14 | COc1ccc2c(c1)C13CCCCC1C(C2)N(C)CC3 (configuration not stated) |  | 1.04 (inactive) | 1.15 | 10100 | 9710 |  | -1% (inactive) | 1.1 (inactive) | inactive | -0.635 (inactive) | 0 h (inactive) |  |  | 
15 | CCCCC[C@@H](/C=C/C=C\CCCCCCCC(=O)O)OO | 94.8 (inactive) | 0.981 (inactive) | 1.1 | 5710 | 5820 | 6.27 [at 1 µM] (inactive) |  |  |  |  |  |  |  | 
16 | O=C1/C(=C/c2ccccc2)C[C@@]2(O)[C@H]3Cc4ccc(O)c5c4[C@@]2(CCN3CC2CC2)[C@H]1O5 |  | 1.23 (inactive) | 1.39 | 588 | 478 |  | -4% (inactive) | 1 (inactive) | inactive | -1 (inactive) |  |  |  | 
17 | N#CC(=Cc1ccc(O)c(O)c1)C(N)=S |  | 0.981 (inactive) | 1.34 | 9410 | 9590 |  | 3% (inactive) | 0.9 (inactive) | inactive | -0.465 (inactive) | -0.06 h (inactive) |  |  | 
18 | CCCC[C@H]1C(=O)O[C@H](C)[C@H](NC(=O)c2cccc(NC=O)c2OC)C(=O)O[C@@H](C)[C@@H]1OC(=O)CC(C)C |  | 1.28 (inactive) | 0.897 | 869 | 680 | 6.91 [at 93.5 µM] (inactive) |  |  |  |  |  |  |  | 
19 | CCCCC/C=C\C/C=C\CCCCCCCC(=O)NCCO | 162 (inactive) | 1.09 (inactive) and 1.06 (inactive) | 1.07 and 1.16 | 5710 and 5830 | 5220 and 5490 | 4.78 (inactive) |  |  |  |  |  |  |  | 
